Shiga toxin inh: blocks Shiga toxin action in Vero cells; Vero cells, Shiga toxin protein synthesis inhibition reporter; inhibition, % at 38.7 µM; 290,000 tested, 9.2% active; AID 2315; in the data active = inhibition mostly above about 28%, no sharp cut-off; inactive = mostly below about 43%; also: 0% is about no effect
NS1 inh: blocks influenza NS1 protein function; Potency, µM (doses to about 46.1 µM), for inactives: top-dose activity, positive = more growth; 270,000 tested, 0.4% active; also: potency is read from the fitted curve at half-maximal effect; actives are rising curves; nearly all actives have a fitted effect of over 50% in size
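Compounds were scored for reversing the slow growth caused by influenza A NS1 in S. cerevisiae, measured by optical density at 600 nm. Assay medium contained 2% galactose at pH 6.0; NS1-free yeast of the same strain were the positive control.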
LmPK inh: LmPK (Leishmania mexicana) enzyme inhibition; Potency, µM (doses to about 57.5 µM), for the others: at the highest dose activity change, negative = inhibition, actives largely listed as inhibitors; purified LmPK, Kinase-Glo ATP luminescence, 1 h; 290,000 tested, 0.37% active; AID 1721; active = well fitted curve in the direction sought with a large enough effect; inconclusive = small, poorly fitted or top-dose-only effect, or another doubt; inactive = no such curve, though single readings can be large; an effect the other way counts as inactive or inconclusive; also: potency is read from the fitted curve at half-maximal effect; % is scaled to controls: 0 for no effect and ±100 for the full control effect
Target sequence (Q27686 whole entry, looked up): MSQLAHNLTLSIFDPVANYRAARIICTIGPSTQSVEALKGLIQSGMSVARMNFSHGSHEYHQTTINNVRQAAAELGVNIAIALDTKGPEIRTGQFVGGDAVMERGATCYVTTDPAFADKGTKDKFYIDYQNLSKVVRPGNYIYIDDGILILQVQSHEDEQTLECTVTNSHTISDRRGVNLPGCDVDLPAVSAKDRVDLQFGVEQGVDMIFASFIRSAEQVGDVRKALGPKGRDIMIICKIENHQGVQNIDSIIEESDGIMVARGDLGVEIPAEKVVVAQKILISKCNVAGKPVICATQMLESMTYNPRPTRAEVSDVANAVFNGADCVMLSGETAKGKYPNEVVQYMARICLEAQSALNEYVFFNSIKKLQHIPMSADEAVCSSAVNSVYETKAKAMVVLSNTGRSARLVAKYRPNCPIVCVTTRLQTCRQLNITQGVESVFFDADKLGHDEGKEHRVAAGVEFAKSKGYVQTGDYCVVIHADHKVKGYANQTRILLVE
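Kinase-Glo luminescence read after 1 h RT reaction of 0.1 nM LmPK with 0.5 mM PEP and 0.1 mM ADP. Activity scaled between uninhibited and enzyme-free controls.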
CHX counter: counter-screen for Shiga toxin inhibitors: cycloheximide protein synthesis inhibition | cell reporter, cycloheximide protein synthesis inhibition counterscreen | max response, % | 300,000 tested, 12% active; in the data active = max response mostly above about 13%, no sharp cut-off; inactive = mostly below about 14%; also: read at 38.3 µM for the half of the compounds with a filed dose; 0% is about no effect
SARS PLpro yeast: inhibitors of SARS-CoV papain-like protease in yeast | S. cerevisiae expressing SARS-CoV PLpro, growth rescue | 330,000 tested, 0.19% active | Potency, µM (series often up to 32.9 µM), inactives show at the highest dose activity, positive = growth rescue, hits mostly activators | AID 485353; also: potency is read from the fitted curve at half-maximal effect; 0% is about no effect; nearly all actives have a fitted effect of over 55% in size
TbPYK inhibitor: inhibitors of Trypanosoma brucei pyruvate kinase; 410,000 tested, 0.12% active; TbPYK enzyme, Kinase-Glo Plus ATP luminescence, 45 min; Potency, µM (titrated, usually from 76.8 µM), without a hit: at the top dose activity, negative = inhibition, usual class: inhibitors; Q57TT1; active = well fitted curve in the direction sought with a large enough effect; inconclusive = small, poorly fitted or top-dose-only effect, or another doubt; inactive = no such curve, though single readings can be large; an effect the other way counts as inactive or inconclusive; also: potency is read from the fitted curve at half-maximal effect; % is scaled to controls: 0 for no effect and ±100 for the full control effect; nearly all actives have a fitted effect of over 50% in size
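Screened from lowest to highest concentration, compounds were pinned into TbPYK/substrate mixtures, and ADP (130 uM final) was added. Plates sat at room temperature for 45 min prior to Kinase-Glo Plus detection by luminescence.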
Starred values were filed as active, the others as inactive. The full list was thinned out, with hits kept by preference. Unless noted, calls follow the shape of the full dose curve.

Screening Cc1cccc(NC(=O)c2ccccc2O)c1C returned Shiga toxin inh 48.9*, NS1 inh -72.8%, LmPK inh -13.7%, CHX counter 34.3*, SARS PLpro yeast -37.2% and TbPYK inhibitor 3.2%.
Cc1ccc(/C=N/c2sc3c(c2C#N)CCC3)o1 was read as Shiga toxin inh 1.5, NS1 inh 13.3%, LmPK inh -27.4%, CHX counter 1.2, SARS PLpro yeast -1.9% and TbPYK inhibitor -12.2%.
Screening Cc1ccc(Oc2cc(C)nc(-c3ccccc3O)n2)cc1 returned Shiga toxin inh 32.7, NS1 inh -11.9%, LmPK inh 1.0%, CHX counter 36.6*, SARS PLpro yeast -6.8% and TbPYK inhibitor 1.8%.
CCCCc1cc(=O)oc2cc(C)cc(OCC(=O)NCc3cccnc3)c12 was read as Shiga toxin inh -3.4, NS1 inh -17.0%, LmPK inh -0.3%, CHX counter -2.9, SARS PLpro yeast 1.4% and TbPYK inhibitor -5.2%.
For CCOC(=O)c1c(SCC(=O)Nc2nccs2)nc(C)c(C)c1C the results were Shiga toxin inh 36.3*, NS1 inh -1.9%, LmPK inh -4.6%, CHX counter 26.2*, SARS PLpro yeast -3.2% and TbPYK inhibitor -10.4%.
`CCCNC(=O)c1ccc(COc2ccc(C(C)(C)C)cc2)o1` gave Shiga toxin inh 94.1*, NS1 inh -6.4%, LmPK inh 4.4%, CHX counter 39.8*, SARS PLpro yeast -5.9% and TbPYK inhibitor -2.2%.
For NC(=S)N/N=C/c1ccc(C23CC4CC(CC(C4)C2)C3)cc1 the results were Shiga toxin inh 79.1*, NS1 inh 0.3%, LmPK inh -0.5%, CHX counter 22.5*, SARS PLpro yeast inconclusive and TbPYK inhibitor 3.5%.
Screening CC1(C)CC(=O)c2cc(NC(=O)c3ccc(F)cc3)c(=O)oc2C1 returned Shiga toxin inh -3.8, NS1 inh -0.4%, LmPK inh 1.2%, CHX counter 2.0, SARS PLpro yeast 0.7% and TbPYK inhibitor 6.8%.
`CS(=O)(=O)Nc1cc2occ(NC=O)c(=O)c2cc1Oc1ccccc1` gave TbPYK inhibitor -1.6%.
For CCCN(C(=O)CSCc1ccc(Cl)cc1)c1c(N)n(Cc2ccccc2)c(=O)[nH]c1=O the results were SARS PLpro yeast 1.4% and TbPYK inhibitor 7.8%.
`Cc1ccc2nc(N3CCN(c4ccccc4F)CC3)c3nnnn3c2c1` gave TbPYK inhibitor -0.5%.
`CC1CCc2nc(NC(=O)CSc3nc4ccccc4o3)sc2C1` (configuration not stated) gave Shiga toxin inh 85.3*, NS1 inh 1.0%, LmPK inh 9.2%, CHX counter 52.2*, SARS PLpro yeast 0.6% and TbPYK inhibitor 1.5%.
For CCCC(=O)Nc1ccc2nn(-c3ccc(OC)cc3)nc2c1 the results were NS1 inh -16.3%, LmPK inh -3.1%, CHX counter 40.6*, SARS PLpro yeast -0.9% and TbPYK inhibitor -0.6%.
Cc1ccc(-c2c(C(=O)N/N=C/c3c[nH]c4ccccc34)nnn2-c2nonc2N)cc1 was read as Shiga toxin inh 4.5, NS1 inh 5.1%, LmPK inh 0.2%, CHX counter 21.9*, SARS PLpro yeast -6.5% and TbPYK inhibitor 9.9%.
`CCCCNS(=O)(=O)c1ccc2nc(NC(=O)c3cccnc3)sc2c1` gave TbPYK inhibitor -0.9%.
CN(C)c1ccc(CNC(=O)C2CCN(S(=O)(=O)c3ccc4[nH]c(=O)ccc4c3)CC2)cc1 was read as TbPYK inhibitor -7.4%.
For CC(C)Nc1ccc(C(CC(N)=O)NC(=O)c2ccc(Br)cc2)cc1[N+](=O)[O-] (configuration not stated) the results were Shiga toxin inh -10.7, NS1 inh 1.7%, LmPK inh 5.1%, CHX counter -4.3, SARS PLpro yeast 2.6% and TbPYK inhibitor 4.5%.
Screening COC(CN1CCc2c(C)nc3c(C#N)cnn3c21)OC returned Shiga toxin inh -2.8, NS1 inh 6.6%, LmPK inh 1.4%, CHX counter -0.8, SARS PLpro yeast 3.4% and TbPYK inhibitor -0.8%.

Source: PubChem
